test system: VDR:RXRa (NR concentration 270 nM, RXRa partner concentration 90 nM); experiment: PBM binding z-score (relative to random genomic background probes); higher = stronger binding; sequences stand for … in GC…GCGATTGACAGCGTAGAATGAAGG
Protocol: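 Protein-binding microarray (Agilent 4x180K custom design, double-stranded 60-nt probes: 5' GC cap, 34-nt variable region, 24-nt constant primer region; full probe sequence given). Purified or IVT nuclear receptor:RXRα heterodimers (3:1 NR:RXRα, mostly 270:90 nM) or homodimers were incubated for 1 h in PBS with 2% milk and no ligand, then detected with Alexa488 antibodies. Fluorescence from o1-orientation probes (~5 replicates averaged) was converted to z-scores against 500 random hg19 background probes. Variable regions are seed direct-repeat (DR0–DR5) sites, all their single-nucleotide variants and half-site ablations.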

Sequence | PBM binding z-score
ATATGTAAGTTAAGGGTCATTCAGGTTGGTTCGC | 5.46
CCTGATAGGTCAATGGTCAGCTAAAGCAGCTCGC | 1.99
ATCTCTAGCTAAAGTTCAGTGAAAGATCGATAGA | 1.49
CTAACTAGGTCATCCAGGACAGTGAATACATTGA | 4.72
TAGCCAAGGTCATGCGGGCCAGTATAGTGTCGGC | 5.15
ACAGATAGGTGATGAAGGTAACTCAGGCTATCAT | 0.219
ATACCAAGGTGATCGGGAGGTCGTTGATACTAAC | 2.58
ATCTCTAGTTAACCAAGTTCAGTGAATGCCGAAC | 2.46
GTTAGTTGGTCAGTAAAAGGTCACACACCGGTCG | 4.28
CAAACTAGGTCACAGAGGTCAAAGTGCGTGCGTA | 8.02
TCATATAGATAAAGGTGAAAGTCGAACGATATGA | 0.945
CGTCCAAGGTCAAAGGTCCGTGAAGAGATGACGG | 4.62
TCTAGTTGGTCAAAGATCACACACTCGAAATGCG | 1.29
CAAACTAGGTCAAAGGTAAAAGTCGAGCCAACCA | 2.98
CCTTACGGGTCAAGGTTAGAGCACGGGTGGTACG | 3.08
TGAATTAGGTTAAAGATCAGGGAACGTGGCGTCG | 0.374
AGTCAAAGTTTACTAGGTAACGTAAGATTCAGCT | 0.363
AGAAGGAGGGCAATGAGTTGATAGCACGGGTGGC | 4.93
GGAACGAGTGCAAAGTTGATAGCATCTGTCGACG | 1.49
CCTCGGAGGACAACAGGGGGTCAGAGCTGCCAGA | 3.17

Sequence | PBM binding z-score
TAGCCTAGGTCATTGGGCCAGTTTAGTACGCATC | 2.37
GATTGTAGATCAAGGTTAAGAAAGACTAAGCTAA | 0.0632
TCGAGTAGGTTATTCGGGGCATTCAGCCAACATA | 4.03
GGAACGAGGGCATTCGCGTTGATAGCATGGCGAT | 1.53
CGCCCAAGGTCAAGGTCAGTGAAAGAGACTCGAA | 4.61
CAAACTAGGTCAAGAGGTCAAAGTGCGCTTCCCG | 6.26
CGTCCAAGGTCATAGGAGGTGAGTGAAGACAGAT | 4.7
CGTCCAAGGTCAGAGAGGTCAGCGAATGCCGAGT | 7.48
ATCTCTAGGCAAGACTCAGTTCAGTGAAGAACGC | -0.0651
GCTAGCAGGCCATTTGCGTCACTCAATGACGGGC | -0.801
AGTTACGGGTCAACGAGGTTATAGCACGCGTATA | 7.65
CCGAATGGGGCAAGGTTACCATAACGCACAGCCA | 0.34
CCGAGTAGGTTATGGGCCATTCAGGCAACGGTGA | -0.116
ATATGTAGGTTAAGGGTCATTCACGTTGGTTCGC | 4.75
TAGCCTAGGTCATTGGGCCAGTGTAGTACGCATC | 2.12
CCTCGGAGGACAGAAGGACAGAGCTGTCCGCTTT | -0.413
CCAGACAGATGAAAGGTAACTCAGTCTGGTACGC | 0.208
CCTCGGAGGGCAGAAGGTCAGAGCTGTCCGCTTT | 1.17
ACAGACAGGTGATGAAGGTAACTCAAGCTATCAT | 0.0355
TCTCGCAGGACACGAAAGGTCAGAGCTCGACATC | 2.89

Source: the supplement of paper PMC6555819
